HEK293 tox – HEK 293 cell cytotoxicity; hit rate 6.6% among 94,000; HEK 293 viability, ATP luminescence (CellTiter-Glo), 48-72 h; Potency, µM (titrated, usually from 115 µM), hits mostly inhibitors; note: nearly all actives have a fitted effect of over 60% in size
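Luminescence from cellular ATP, measured with CellTiter-Glo, indicates HEK 293 viability. Cells plated at 250 cells/well are treated with compound for 48 or 72 hr at 37 degree Celsius before reagent addition.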
NIH3T3 tox – kills NIH 3T3 cells; NIH 3T3 viability, CellTiter-Glo ATP luminescence, 48-72 h; Potency, µM (highest dose often 96.7 µM), hits mostly inhibitors; hit rate 4.3% among 94,000; note: nearly all actives have a fitted effect of over 55% in size
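Cytotoxicity is measured as loss of cellular ATP: NIH 3T3 cells (400/well) are exposed to compound for 48 or 72 hr at 37 °C, then CellTiter-Glo luminescence is imaged after 10 min at room temperature.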
FLuc inh – Photinus pyralis luciferase inhibition; P08659; purified P. pyralis luciferase, luminescence, biochemical; Potency, µM (top dose mostly 115 µM), usual class: inhibitors; hit rate 2.5% among 76,000; note: nearly all actives have a fitted effect of over 65% in size
Target sequence (P08659 whole entry, looked up): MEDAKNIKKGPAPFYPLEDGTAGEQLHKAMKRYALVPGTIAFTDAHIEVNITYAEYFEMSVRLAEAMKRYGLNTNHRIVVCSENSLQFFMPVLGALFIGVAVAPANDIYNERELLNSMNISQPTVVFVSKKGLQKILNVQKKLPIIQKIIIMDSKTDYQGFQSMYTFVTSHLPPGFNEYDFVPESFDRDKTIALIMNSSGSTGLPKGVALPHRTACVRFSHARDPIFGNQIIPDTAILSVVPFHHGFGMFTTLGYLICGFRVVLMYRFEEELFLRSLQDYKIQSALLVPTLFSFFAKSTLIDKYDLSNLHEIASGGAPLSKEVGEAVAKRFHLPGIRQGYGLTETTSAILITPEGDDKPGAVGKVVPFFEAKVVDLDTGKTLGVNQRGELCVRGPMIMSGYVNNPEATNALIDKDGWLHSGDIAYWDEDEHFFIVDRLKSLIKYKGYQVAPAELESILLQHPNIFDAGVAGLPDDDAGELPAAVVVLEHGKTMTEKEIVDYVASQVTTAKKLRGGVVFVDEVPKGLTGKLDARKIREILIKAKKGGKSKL
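Luminescence read by CCD imager after adding enzyme (10nM final) to wells holding compound, titrated in qHTS. Substrates 10uM each D-luciferin and ATP; buffer 50mM Tris acetate pH 7.5, 10mM Mg acetate, Tween-20, BSA.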
hNpr1 antagonist – blocks ANP-stimulated signaling of human Npr1 receptor. P16066. Potency, µM (doses to about 46.3 µM), hits mostly inhibitors. hit rate 1.6% among 76,000. HEK293 hNpr1 GloSensor cGMP, ANP-stimulated luminescence; calls by dose curve; note: nearly all actives have a fitted effect of over 60% in size
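HEK293 cells stably expressing human Npr1 and cGMP GloSensor pGS-40F, loaded 2 h with 2% GloSensor reagent, given compound 30 min at room temperature. Luminescence read before and 20 min after 0.1 nM hNppA.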
Npr1 antag conf – hNpr1 antagonism, confirmation assay | hit rate 76% among 1,400 | HEK293 hNpr1 cGMP GloSensor luminescence, ANP-stimulated | shares compounds with hNpr1 antagonist | AID 1347044 | Potency, µM (series often up to 57.6 µM), actives largely listed as inhibitors; calls by dose curve; note: nearly all actives have a fitted effect of over 70% in size
Npr2 selectivity – selectivity test of Npr1 antagonists against human Npr2. shares compounds with hNpr1 antagonist. HEK293 hNpr2 GloSensor cGMP luminescence, CNP-stimulated. Potency, µM (titrated, usually from 57.6 µM), usual class: inhibitors. hit rate 67% among 1,400. AID 1347046; calls by dose curve; note: nearly all actives have a fitted effect of over 70% in size
FLuc inh counter – counter-screen for Npr1 antagonists: firefly luciferase inhibitors. shares compounds with hNpr1 antagonist. purified FLuc enzyme, luminescence, Km substrate. Potency, µM (highest dose often 57.6 µM), most hits filed as inhibitors. hit rate 0.7% among 1,400. AID 1347047
GloSensor cGMP – counter-screen for Npr1 antagonists: GloSensor control cell line; Potency, µM (highest dose often 57.6 µM), hits mostly inhibitors; hit rate 69% among 1,400; HEK293 GloSensor cGMP, SNP-stimulated, luminescence; shares compounds with hNpr1 antagonist; AID 1347051; calls by dose curve; note: nearly all actives have a fitted effect of over 70% in size
Hits are given with their value; 0 = inactive; ? = inconclusive; - = not tested or not shown. Sampled rows, rich in hits. Any-hit rate of the full collection: about 11%. Unless noted, calls come from the whole dose curve; as a rule, active = well fitted curve in the direction sought with a large enough effect; inconclusive = small, poorly fitted or top-dose-only effect, or another doubt; inactive = no such curve, though single readings can be large; an effect the other way counts as inactive or inconclusive.

SMILES | HEK293 tox | NIH3T3 tox | FLuc inh | hNpr1 antagonist | Npr1 antag conf | Npr2 selectivity | FLuc inh counter | GloSensor cGMP
CN(Cc1ccnc2ccccc12)C(=O)c1cn(Cc2ccc(Cl)cc2)nn1 | 35.5µM | ? | 0 | 10µM | 13.7µM | 17.2µM | 0 | 12.2µM
CS(=O)(=O)N1CC2(CCCCN2CC2CC2)Cc2ccccc21 (centres undefined) | 0 | 0 | - | - | - | - | - | -
Cc1ncnc(N2CCC(CO)(Cc3ccccc3C(F)(F)F)CC2)c1C | 40µM | ? | 0 | 11µM | 24µM | 24µM | 0 | 19µM
O=S(=O)(c1ccc2c(c1)CCCC2)N1CCCC(Cn2cnc3cccnc32)C1 (centres undefined) | ? | ? | 0 | ? | 24µM | 19µM | 0 | 24µM
CC(C)(C)C(=O)NC[C@H]1O[C@H](Cc2cc(-c3ccc(F)cc3)on2)CC[C@@H]1O | ? | 0 | 0 | ? | ? | ? | 20µM | ?
COc1ccc(-c2noc(CC3CCN(C(=O)Cc4cccc(C)c4)CC3)n2)cc1 | 39.8µM | ? | 0 | 12.6µM | 21.7µM | 19.3µM | 0 | 17.2µM
CSc1cccc(NC(=O)O[C@@H]2CC[C@]3(C)C(CC[C@@H](O)[C@H]3CC(=O)N3CCCC3)[C@]2(C)CO)c1 (some centres undefined) | ? | ? | 0 | 0 | - | - | - | -
CC(=O)N1CCC2(CC1)CCN(c1ncccc1C#N)CC2CO (centres undefined) | 0 | 0 | 0 | 0 | - | - | - | -
COCCOC1CCN(C(=O)c2cccc3[nH]ccc23)CC1 | 0 | 0 | 0 | 0 | - | - | - | -
CCCNC(=O)c1cc(-c2ccc(F)cc2)cn1C | 0 | 0 | 0 | ? | 0 | 0 | 0 | 0
CC1(COc2cccnc2)COc2ccc(C(=O)NCc3ccc(F)cc3)cc2N1 (centres undefined) | 56.2µM | ? | 0 | 35.5µM | 31.4µM | 31.4µM | 0 | 25µM
O=C(Cc1c[nH]c2ncc(-c3cccc(CO)c3)cc12)N1CCOCC1 | ? | ? | 0 | 0 | - | - | - | -
CC(=O)N1CCC(N[C@H]2CC(C)(C)[C@@H]3C[C@@](C)(O)CC[C@]23CCC(=O)NCCN2CCOCC2)CC1 | 0 | 0 | 0 | 0 | - | - | - | -
COc1ccc(CC(=O)N2CCC(Cc3nc(-c4ccccc4)no3)CC2)cc1Cl | ? | 35µM | 0 | 13µM | 24µM | 27µM | 0 | 24µM
Fc1ccc(CN2CCC(Oc3ccccc3-c3nc(-c4cnccn4)no3)C2)cc1F (centres undefined) | 25.1µM | ? | 0 | 0 | ? | 0 | 0 | 0
O=C(CN1C(=O)NC(c2ccc(Cl)cc2)C2=C1COC2=O)Nc1ccc(Br)cc1F (centres undefined) | 35µM | 28µM | 0 | ? | 24µM | ? | 0 | 27µM
O=C(NCc1cccnc1)c1cnc2n[nH]c(-c3ccccc3)c2n1 | - | - | - | - | 25µM | 13µM | 0 | 0
CCOC(=O)C1(Cc2cccc(Cl)c2)CCCN(Cc2cnn(C)c2)C1 (centres undefined) | ? | 0 | 0 | 0 | - | - | - | -
COc1ccc(C(=O)Nc2ccc3c(c2)CN(Cc2ccc(F)cc2)C(=O)C(C)O3)c(OC)c1 (centres undefined) | 32µM | ? | 0 | ? | 24µM | ? | 0 | 24µM
O=C(NC1CCCc2c1[nH]c1ccc(Cl)cc21)c1ccco1 (centres undefined) | 0 | ? | 0 | 0 | - | - | - | -
COc1ccc(-c2ccc3c(n2)CN(Cc2csc(C)n2)C(=O)CO3)cc1F | ? | ? | 0 | 0 | - | - | - | -
O=C1[C@@H]2C[C@@H](CN2Cc2ccc(F)cc2)Oc2ccccc2N1CC1CC1 | ? | ? | 0 | 0 | - | - | - | -
CC1Oc2ccc(NS(=O)(=O)c3cccc(Cl)c3)cc2CN(Cc2ccccc2F)C1=O (centres undefined) | 50µM | ? | 0 | ? | ? | 0 | 0 | 0
O=C1Nc2ccccc2CC12CCCN2CC1CC1 (centres undefined) | 0 | 0 | - | - | - | - | - | -
CSc1ccc(-c2cccc(C(=O)NCCNC(=O)c3cccc(Cl)c3)c2)cc1 | 0 | 0 | - | - | - | - | - | -
SMILES | HEK293 tox | NIH3T3 tox | FLuc inh | hNpr1 antagonist | Npr1 antag conf | Npr2 selectivity | FLuc inh counter | GloSensor cGMP
CN(C)c1nc2c(c(=O)[nH]1)CCN(Cc1cc(F)cc(F)c1)CC2 | 0 | 0 | 0 | 0 | - | - | - | -
Cn1c(CNC(=O)C2(Cc3ccccc3)CCCCC(=O)N2)nc2ccccc21 (centres undefined) | ? | ? | 0 | 0 | - | - | - | -
COc1ccc(Nc2cnc3ccc(-c4ccccc4OC)nn23)cc1OC | ? | ? | 0 | 28µM | 25µM | 25µM | ? | 22µM
COc1ccc(CN2C[C@H]3CN(Cc4ccc(S(C)(=O)=O)cc4)CCN3C2=O)cc1 | ? | 0 | 0 | ? | - | - | - | -
Cn1ncc(N2CCC(NC(=O)c3ccc4c(c3)OCO4)CC2)cc1=O | 0 | 0 | 0 | 0 | - | - | - | -
O=C(Cc1ccc(Br)cc1)N1CCCN(c2cc(-c3ccc(F)cc3)[nH]n2)CC1 | ? | ? | 0 | ? | ? | ? | 0 | 27µM
COc1ccccc1-c1[nH]nc2ncc(C(=O)NCc3cccnc3)nc12 | - | - | - | - | 18µM | 7µM | 0 | 0
COc1cccc(NC(=O)c2ccc(-c3nnc4ccc(NC(=O)C5CCC5)cn34)cc2)c1 | 0 | 0 | 0 | ? | 24µM | ? | 0 | 22µM
O=C(c1cc2n(n1)CC(c1ccc(Cl)cc1)OC2)N1CCN(c2ccc(Cl)cc2)CC1 (centres undefined) | 32µM | ? | 0 | 13µM | ? | ? | 0 | ?
CC(=O)N1CCN(c2nc3c(s2)CC(C(=O)Nc2cccc(C(C)(C)C)c2)CC3)CC1 (centres undefined) | ? | ? | 0 | 17.8µM | 12.2µM | 15.3µM | 0 | 10.9µM
COCCNC(=O)[C@@H]1C[C@@H](c2ccc(F)cc2)N([S+](=O)([O-])c2ccccc2)C1 | 0 | ? | 0 | 0 | - | - | - | -
Cc1ccc(S(=O)(=O)NC[C@H]2O[C@H](Cc3cc(-c4cccc(O)c4)on3)CC[C@@H]2O)cc1 | ? | ? | 0 | ? | ? | ? | ? | ?
Cc1ccc(C(=O)N2CCN(c3cc(-c4ccccc4)[nH]n3)CC2)cc1F | ? | ? | 0 | 0 | - | - | - | -
Cc1cc(=O)n(CC(=O)NCCCc2ccccc2)c(N2CCc3ccccc3C2)n1 | 45µM | ? | 0 | ? | ? | ? | 0 | 0
Cc1nn(C)c(C)c1C(C)NC(=O)c1ccc(CC2CCN(C(=O)C3CC3)CC2)cc1 (centres undefined) | ? | ? | 0 | 11µM | 17µM | 17µM | 0 | 15µM
